Data taken from ChEMBL document CHEMBL1961873, “Compounds: GSK PKIS; Assays: Nanosyn kinase panel” (2012).

Assays:
[1] = target: Tyrosine-protein kinase CSK (Homo sapiens) (UniProt P41240); details: at 1 µM;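 further: each value is an averaged inhibition reading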
[2] = target: T1, Discoidin domain-containing receptor 2 (Homo sapiens) (UniProt Q16832); details: at 0.1 µM
T1 sequence (whole entry): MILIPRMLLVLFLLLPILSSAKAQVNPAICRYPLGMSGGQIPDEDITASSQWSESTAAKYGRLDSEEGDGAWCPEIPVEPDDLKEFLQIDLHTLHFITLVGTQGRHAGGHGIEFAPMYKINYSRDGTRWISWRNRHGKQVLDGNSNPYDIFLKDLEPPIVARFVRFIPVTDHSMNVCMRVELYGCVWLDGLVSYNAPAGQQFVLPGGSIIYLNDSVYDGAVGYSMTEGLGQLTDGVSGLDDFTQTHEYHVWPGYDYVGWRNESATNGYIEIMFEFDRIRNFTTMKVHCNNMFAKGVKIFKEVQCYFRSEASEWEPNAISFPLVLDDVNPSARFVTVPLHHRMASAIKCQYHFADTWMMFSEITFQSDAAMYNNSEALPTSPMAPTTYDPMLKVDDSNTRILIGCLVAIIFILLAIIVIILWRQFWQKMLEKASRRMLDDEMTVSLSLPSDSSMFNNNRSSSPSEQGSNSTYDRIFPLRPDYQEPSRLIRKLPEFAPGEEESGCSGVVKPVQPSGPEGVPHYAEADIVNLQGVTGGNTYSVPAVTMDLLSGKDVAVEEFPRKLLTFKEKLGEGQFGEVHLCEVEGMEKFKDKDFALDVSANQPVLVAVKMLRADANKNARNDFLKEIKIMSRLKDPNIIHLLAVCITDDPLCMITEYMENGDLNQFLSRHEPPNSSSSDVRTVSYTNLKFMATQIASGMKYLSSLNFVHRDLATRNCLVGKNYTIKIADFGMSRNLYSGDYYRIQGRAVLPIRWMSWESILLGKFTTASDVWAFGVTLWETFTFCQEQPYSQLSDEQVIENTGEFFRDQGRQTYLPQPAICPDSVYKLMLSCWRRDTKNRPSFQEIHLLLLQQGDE

[3] = target: T1, Discoidin domain-containing receptor 2 (Homo sapiens); details: at 1 µM
[4] = target: Epidermal growth factor receptor (Homo sapiens) (UniProt P00533); details: at 0.1 µM
[5] = target: Epidermal growth factor receptor (Homo sapiens) (UniProt P00533); details: at 1 µM
[6] = tested on: Epidermal growth factor receptor (Homo sapiens), P00533 [L858R]; details: at 0.1 µM
Sequence of Epidermal growth factor receptor (Homo sapiens), P00533 [L858R] (P00533 whole entry L858R): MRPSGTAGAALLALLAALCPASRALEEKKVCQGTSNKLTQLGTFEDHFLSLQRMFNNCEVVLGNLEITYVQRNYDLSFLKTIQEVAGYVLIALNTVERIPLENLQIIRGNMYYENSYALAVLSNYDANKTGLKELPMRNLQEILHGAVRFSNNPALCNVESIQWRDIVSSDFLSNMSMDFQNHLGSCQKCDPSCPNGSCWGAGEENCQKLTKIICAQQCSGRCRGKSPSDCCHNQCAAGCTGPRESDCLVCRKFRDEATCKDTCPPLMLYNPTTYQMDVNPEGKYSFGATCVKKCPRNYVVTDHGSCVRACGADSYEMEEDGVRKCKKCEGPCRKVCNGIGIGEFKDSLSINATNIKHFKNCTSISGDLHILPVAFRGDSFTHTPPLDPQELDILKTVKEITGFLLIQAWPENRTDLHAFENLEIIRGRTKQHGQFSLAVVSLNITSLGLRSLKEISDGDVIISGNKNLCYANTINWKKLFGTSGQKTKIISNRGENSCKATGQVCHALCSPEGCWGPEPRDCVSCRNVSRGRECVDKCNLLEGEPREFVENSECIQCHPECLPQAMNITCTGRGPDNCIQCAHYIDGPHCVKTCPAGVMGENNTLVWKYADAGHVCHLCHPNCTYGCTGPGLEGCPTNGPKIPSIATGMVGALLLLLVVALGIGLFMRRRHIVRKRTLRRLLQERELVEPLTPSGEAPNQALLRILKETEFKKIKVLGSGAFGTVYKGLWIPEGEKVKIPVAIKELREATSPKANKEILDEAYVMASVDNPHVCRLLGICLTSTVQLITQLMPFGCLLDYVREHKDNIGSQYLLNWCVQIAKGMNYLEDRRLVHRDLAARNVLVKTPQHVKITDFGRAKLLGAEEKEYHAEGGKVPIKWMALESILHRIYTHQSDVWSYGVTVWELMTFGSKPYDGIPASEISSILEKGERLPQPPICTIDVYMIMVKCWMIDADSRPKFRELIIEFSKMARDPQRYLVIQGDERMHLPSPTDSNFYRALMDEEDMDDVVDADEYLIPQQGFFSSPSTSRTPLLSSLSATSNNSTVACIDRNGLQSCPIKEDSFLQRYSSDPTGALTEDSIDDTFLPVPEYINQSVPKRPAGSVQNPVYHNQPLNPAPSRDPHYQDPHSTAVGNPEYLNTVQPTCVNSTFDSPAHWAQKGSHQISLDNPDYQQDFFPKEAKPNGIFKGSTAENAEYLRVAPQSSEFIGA

[7] = tested on: Epidermal growth factor receptor (Homo sapiens), P00533 [L858R]; details: at 1 µM
[8] = tested on: Epidermal growth factor receptor (Homo sapiens), P00533 [L861Q]; details: at 0.1 µM
Sequence of Epidermal growth factor receptor (Homo sapiens), P00533 [L861Q] (P00533 whole entry L861Q): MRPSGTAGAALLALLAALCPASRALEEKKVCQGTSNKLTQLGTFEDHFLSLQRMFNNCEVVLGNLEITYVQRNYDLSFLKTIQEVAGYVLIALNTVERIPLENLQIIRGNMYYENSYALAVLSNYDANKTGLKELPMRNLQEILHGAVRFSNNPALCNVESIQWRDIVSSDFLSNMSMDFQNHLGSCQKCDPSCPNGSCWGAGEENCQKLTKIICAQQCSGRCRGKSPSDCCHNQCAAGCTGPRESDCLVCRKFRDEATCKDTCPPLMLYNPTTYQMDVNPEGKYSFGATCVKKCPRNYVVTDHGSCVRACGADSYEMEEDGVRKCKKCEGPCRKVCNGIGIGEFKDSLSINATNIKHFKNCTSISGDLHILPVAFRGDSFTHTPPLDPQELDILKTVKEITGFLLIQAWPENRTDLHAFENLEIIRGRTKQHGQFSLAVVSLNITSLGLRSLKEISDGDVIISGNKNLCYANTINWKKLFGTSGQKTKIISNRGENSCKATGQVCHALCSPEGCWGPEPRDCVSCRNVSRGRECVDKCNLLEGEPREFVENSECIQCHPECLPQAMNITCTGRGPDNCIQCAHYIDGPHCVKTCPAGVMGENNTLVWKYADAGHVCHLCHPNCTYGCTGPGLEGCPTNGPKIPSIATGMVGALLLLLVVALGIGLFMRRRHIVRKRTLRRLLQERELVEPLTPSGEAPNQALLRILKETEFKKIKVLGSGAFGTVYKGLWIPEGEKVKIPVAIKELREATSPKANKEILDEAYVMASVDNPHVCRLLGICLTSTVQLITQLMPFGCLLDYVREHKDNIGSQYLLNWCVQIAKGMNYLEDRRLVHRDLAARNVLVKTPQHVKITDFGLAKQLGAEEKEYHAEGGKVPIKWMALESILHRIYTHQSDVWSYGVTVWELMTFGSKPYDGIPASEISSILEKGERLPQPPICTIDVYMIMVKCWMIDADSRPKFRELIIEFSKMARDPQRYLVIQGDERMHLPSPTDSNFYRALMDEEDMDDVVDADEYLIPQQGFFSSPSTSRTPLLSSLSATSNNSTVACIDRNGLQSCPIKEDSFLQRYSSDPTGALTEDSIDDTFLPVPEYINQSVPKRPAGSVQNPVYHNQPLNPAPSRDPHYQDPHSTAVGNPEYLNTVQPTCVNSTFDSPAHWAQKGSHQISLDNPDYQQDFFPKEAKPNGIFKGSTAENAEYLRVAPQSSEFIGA

[9] = tested on: Epidermal growth factor receptor (Homo sapiens), P00533 [L861Q]; details: at 1 µM
[10] = tested on: Epidermal growth factor receptor (Homo sapiens), P00533 [T790M]; details: at 0.1 µM
Sequence of Epidermal growth factor receptor (Homo sapiens), P00533 [T790M] (P00533 whole entry T790M): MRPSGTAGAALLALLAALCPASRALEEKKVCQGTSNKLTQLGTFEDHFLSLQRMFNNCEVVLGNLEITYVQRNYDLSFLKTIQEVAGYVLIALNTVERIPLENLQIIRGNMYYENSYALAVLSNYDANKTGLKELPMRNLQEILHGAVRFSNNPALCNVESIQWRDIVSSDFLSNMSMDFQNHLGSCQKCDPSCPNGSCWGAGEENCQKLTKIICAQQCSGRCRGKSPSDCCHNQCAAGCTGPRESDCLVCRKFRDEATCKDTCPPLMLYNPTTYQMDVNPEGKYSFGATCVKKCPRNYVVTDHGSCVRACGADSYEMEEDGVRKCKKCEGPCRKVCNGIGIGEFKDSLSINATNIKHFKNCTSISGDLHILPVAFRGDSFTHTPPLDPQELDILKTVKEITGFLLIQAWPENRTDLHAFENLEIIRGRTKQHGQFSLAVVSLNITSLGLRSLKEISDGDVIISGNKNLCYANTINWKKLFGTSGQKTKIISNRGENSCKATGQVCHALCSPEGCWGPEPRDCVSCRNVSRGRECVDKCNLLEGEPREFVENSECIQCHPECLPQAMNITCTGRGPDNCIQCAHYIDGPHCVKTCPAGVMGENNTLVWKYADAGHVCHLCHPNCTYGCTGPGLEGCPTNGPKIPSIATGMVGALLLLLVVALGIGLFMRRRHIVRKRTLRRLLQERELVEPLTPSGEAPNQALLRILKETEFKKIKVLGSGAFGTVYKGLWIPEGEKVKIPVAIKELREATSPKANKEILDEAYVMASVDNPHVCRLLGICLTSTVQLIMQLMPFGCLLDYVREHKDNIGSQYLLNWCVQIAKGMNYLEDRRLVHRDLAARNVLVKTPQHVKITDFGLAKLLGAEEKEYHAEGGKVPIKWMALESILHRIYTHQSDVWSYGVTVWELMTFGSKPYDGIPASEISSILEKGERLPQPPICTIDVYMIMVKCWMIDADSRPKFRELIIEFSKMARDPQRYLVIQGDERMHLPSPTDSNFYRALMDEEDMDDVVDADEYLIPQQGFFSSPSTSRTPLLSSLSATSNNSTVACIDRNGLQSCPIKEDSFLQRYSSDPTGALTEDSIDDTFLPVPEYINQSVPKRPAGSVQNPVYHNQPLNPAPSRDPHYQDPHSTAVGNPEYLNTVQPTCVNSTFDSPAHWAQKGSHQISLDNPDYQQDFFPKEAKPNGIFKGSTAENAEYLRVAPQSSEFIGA

Sequence of Tyrosine-protein kinase CSK (Homo sapiens) (P41240 2-450 limits assumed): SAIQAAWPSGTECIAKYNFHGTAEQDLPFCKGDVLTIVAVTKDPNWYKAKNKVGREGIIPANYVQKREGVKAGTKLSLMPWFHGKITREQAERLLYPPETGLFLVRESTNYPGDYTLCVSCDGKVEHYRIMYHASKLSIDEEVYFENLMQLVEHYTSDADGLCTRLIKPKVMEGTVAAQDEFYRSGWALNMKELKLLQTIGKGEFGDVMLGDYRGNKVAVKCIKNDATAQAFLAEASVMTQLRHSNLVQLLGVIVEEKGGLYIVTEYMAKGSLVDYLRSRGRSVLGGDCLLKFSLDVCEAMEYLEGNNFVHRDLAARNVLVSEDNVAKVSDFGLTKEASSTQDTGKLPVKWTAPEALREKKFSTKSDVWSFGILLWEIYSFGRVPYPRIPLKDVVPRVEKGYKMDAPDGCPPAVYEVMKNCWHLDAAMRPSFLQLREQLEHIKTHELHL

Structure (SMILES) | inhibition [1] [%] | inhibition [2] [%] | inhibition [3] [%] | inhibition [4] [%] | inhibition [5] [%] | inhibition [6] [%] | inhibition [7] [%] | inhibition [8] [%] | inhibition [9] [%] | inhibition [10] [%]
Nc1nccc(-c2c(-c3ccc(F)cc3)ncn2CCCN2CCOCC2)n1 | 2.85 | -0.61 | -1.04 | -0.84 | 6.38 | 5.87 | 31.9 | 4.34 | 10.9 | 2.78
Nc1ccc(C#Cc2cncnc2Nc2ccc(OCc3cccc(F)c3)c(Cl)c2)cc1 | 4.88 | 1.32 | 0.65 | 45.5 | 82.8 | 5.98 | 35.2 | 23.1 | 37.2 | 2.51
O=C1Nc2ccccc2/C1=C/Nc1ccc2[nH]c(=O)[nH]c2c1 | 9.18 | 5.46 | 8.62 | 4.63 | 7.94 | 3.53 | 6.79 | 4.1 | 6.47 | 3.08
NS(=O)(=O)c1ccc(NC=C2C(=O)Nc3ccc4ncsc4c32)cc1 | 3.77 | 1.65 | 6.94 | 0.01 | 0.9 | 3.08 | 5.45 | 2.21 | 0.54 | 2.24
NS(=O)(=O)c1cccc(-c2cc3ccncc3cc2OCc2ccccc2)c1 | 4.74 | 1.4 | 6.85 | -0.75 | 3.23 | 4.24 | 6.99 | 4.79 | 3.2 | 2.32
NS(=O)(=O)c1ccc(N/N=C2\C(=O)Nc3ccc(Cl)cc32)cc1 | 7.01 | 0.3 | 3.13 | -0.16 | 5.53 | 2.02 | 5.32 | 1.9 | 3.4 | 0.9
COC(=O)Nc1nc2cc(Oc3ccc(NC(=O)Nc4cccc(Br)c4)cc3)ccc2[nH]1 | 3.27 | 98.2 | 93.7 | 1.74 | 3.19 | 5.58 | 5.33 | 3.01 | 4.1 | 2.15
COc1ccc2ncnc(Nc3ccc(OCc4ccccc4)cc3)c2c1 | 8.35 | 1.31 | 2.34 | 62.7 | 76.2 | 12.1 | 46.3 | 23.9 | 39 | -0.31
O=S(=O)(CCOCc1ccc(-c2ccc3ncnc(Nc4ccc(OCc5cccc(F)c5)c(Cl)c4)c3c2)o1)c1ccccc1 | 1.36 | 1.97 | 3.8 | 71.9 | 84.7 | 25.1 | 77.3 | 33.8 | 68.4 | -0.58
Cc1ccc(NC(=O)CC2CC2)cc1-c1ccc(C(=O)NCC2CC2)cc1 | 5.95 | 2.18 | 5.56 | 0.19 | 2.75 | 3.95 | 4.15 | 1.88 | 4.52 | 2.03
CN1CCN(C(=O)c2ccc(NC(=O)Nc3ccc(N(C)c4ccnc(Nc5ccc(CS(C)(=O)=O)cc5)n4)cc3)cc2)CC1 | 12.6 | 66 | 85 | 4.52 | 7 | -3.46 | 2.15 | 1.12 | 4.44 | -0.46
COc1cc2ncnc(Nc3ccc(C)c(O)c3)c2cc1OC | 16.8 | 2.29 | 9.45 | 64.7 | 80.9 | 92.3 | 99.4 | 77.2 | 96.2 | 8.64
NC(=O)c1cccc(Nc2nccc(Nc3cccc(F)c3)n2)c1 | 9.32 | -1.54 | 6.93 | 1.6 | 10.6 | 0.01 | 31.4 | 0.09 | 10.1 | -0.56
Cc1ccc2c(-c3ccnc(Nc4cccc(C(F)(F)F)c4)n3)c(-c3ccccc3)nn2n1 | 11.4 | 6.32 | 47.4 | 28.9 | 70.3 | 82.3 | 94.8 | 48.2 | 88.2 | 10.9
Oc1cccc(-c2nc(-c3ccccc3)[nH]c2-c2ccncc2)c1 | 16.5 | 2.82 | 10.9 | 2.76 | 4.4 | 6.31 | 19.7 | 4.74 | 8.26 | 1.84
CN(C)C(=O)O[C@H]1CN[C@H](C#Cc2cc3ncnc(Nc4ccc(OCc5cccc(F)c5)c(Cl)c4)c3s2)C1 | 2.76 | 1.62 | 1.98 |  |  |  |  |  |  | 
CC(C)c1ccc2c(c1)NC(=O)/C2=N/Nc1ccc(S(N)(=O)=O)cc1 | 0.99 | 0.55 | 0.19 | 1.14 | 2.18 | -0.18 | -0.39 | -0.48 | -2.09 | -1.03
CN(C)C(=O)O[C@@H]1CN[C@@H](C#Cc2cc3ncnc(Nc4ccc(OCc5cccc(F)c5)c(Cl)c4)c3s2)C1 | -1.42 | 1.79 | 3.36 |  |  |  |  |  |  | 
O=C1Nc2ccc(-c3cccnc3)cc2C1=Cc1cc(Br)c(O)c(Br)c1 | -1.69 | 2.03 | 5.97 | -0.06 | 5.08 | 4.88 | 10.5 | 2.92 | 2.2 | 2.3
Cc1cc(Cl)cc2c1NC(=O)C2=NNc1ccc(S(N)(=O)=O)cc1 | 3.65 | 5.11 | 4.88 | 0.92 | 1.34 | 0.35 | 4.79 | 1.56 | 4.09 | 1.21
[O-][S+]1CCN(Cc2ccc(-c3ccc4ncnc(Nc5ccc(OCc6ccccc6)c(Cl)c5)c4c3)o2)CC1 | 1.54 | 0.28 | 1.54 |  |  |  |  |  |  | 

Structure (SMILES) | inhibition [1] [%] | inhibition [2] [%] | inhibition [3] [%] | inhibition [4] [%] | inhibition [5] [%] | inhibition [6] [%] | inhibition [7] [%] | inhibition [8] [%] | inhibition [9] [%] | inhibition [10] [%]
COc1cc2ncn(-c3cc(OCc4ccccc4S(C)(=O)=O)c(C#N)s3)c2cc1OC | 4.26 | 2.02 | 8.19 | 3.74 | 11.8 | 9.37 | 45.8 | 3.09 | 8.31 | 3.02
Cc1ccc2c(c1)/C(=N/Nc1ccc(S(N)(=O)=O)cc1)C(=O)N2 | -6.97 | -0.42 | -0.71 | -0.37 | 0.75 | -1.56 | -1.97 | -0.23 | -4.18 | -0.84
CCS(=O)(=O)c1ccc(OC)c(Nc2ncc(-c3cccc(OC)c3)o2)c1 | 10.6 | 3.76 | 20 | 1.96 | 8.46 | 6.95 | 27.6 | 4.06 | 6.2 | 1.83
CN(C)c1cc2c(Nc3ccc4c(cnn4Cc4ccccc4)c3)ncnc2cn1 | 27.6 | 1.06 | 3.09 |  |  |  |  |  |  | 
OCc1ccc(-c2nc(-c3ccccn3)c(-c3ccc4c(c3)OCO4)[nH]2)cc1 | 3.94 | 2.68 | 4.73 | 3.69 | 6.33 | 3.45 | 1.89 | 3.49 | -0.4 | 2.68
COc1ccc(-c2nn3ncccc3c2-c2ccnc(Nc3cccc(C(F)(F)F)c3)n2)cc1 | 7.02 | 2.63 | 22 | 9.51 | 19.1 | 4.1 | 21.7 | 2.85 | 11.8 | 1
COC(=O)c1ccc2c(c1)C(=Cc1cc(Br)c(O)c(Br)c1)C(=O)N2 | 5.89 | 2.18 | 7.08 | 3.97 | 2.76 | -1.26 | 11.3 | 0.68 | 4.11 | 0.31
O=C(Nc1ccc(Oc2ccc3[nH]c(NC(=O)c4ccco4)nc3c2)cc1)Nc1cc(C(F)(F)F)ccc1F | 35.3 | 60.3 | 80.2 | -1.7 | -1.45 | 0.69 | 0.69 | 0.16 | -2.44 | 0.07
CCCN1CCCC(c2ccc(Nc3nc(Nc4cc(F)ccc4C(N)=O)c4cc[nH]c4n3)c(OC)c2)C1 (centres undefined) | 4.58 | 2.62 | 4.82 | 7.23 | 38 | 9.57 | 37.5 | 7.28 | 28.4 | 32
Cc1ccc(Nc2ccnc(Nc3cccc(C(N)=O)c3)n2)cc1O | 35.4 | 5.32 | 30 | -1.74 | 11.7 | 5.83 | 32 | 4.18 | 13 | 3.21
Nc1nccc(C#Cc2cncnc2Nc2ccc(OCc3cccc(F)c3)c(Cl)c2)n1 | 3.09 | 1.14 | 4.7 |  |  |  |  |  |  | 
c1ccc(Nc2ncc(-c3ccccc3)o2)cc1 | 3.75 | 2.39 | 7.24 | 4.96 | 10.5 | 4.87 | 2.77 | 2.75 | 4.14 | 2.39
CC(C)c1ccc(Nc2nccc(-c3cnn4ncccc34)n2)cc1 | 6.02 | 1.04 | 0.75 | 4.49 | 6.88 | 3.51 | 7.83 | 4.16 | 6.18 | -0.27
Cc1cc(-c2ccccn2)cc(C)c1/C=C/c1cncc(-c2nn[nH]n2)c1 | 20.2 | 1.22 | 5.62 | 2 | 9.58 | 2.87 | 4.85 | 2.42 | 5.99 | -0.39
CCOc1nccc2c1nc(-c1nonc1N)n2CC | 7.45 | 4.52 | 5.68 | 2.26 | 1.18 | 4.22 | 7.51 | 4.18 | 5.85 | 1.6
CN(c1ccc(NC(=O)Nc2ccc(OC(F)(F)F)cc2)cc1)c1ccnc(Nc2cccc(S(N)(=O)=O)c2)n1 | 29.4 | 53.2 | 88.6 | -0.6 | 3.21 | 1.4 | 3.36 | 1.14 | 5.92 | 1.81
Cc1ccc(C(=O)NC2CC2)cc1-c1ccc2[nH]ncc2c1 |  | -0.85 | -0.74 | -1.17 | 1.98 | -1.88 | -2.39 | -0.66 | -1.04 | -2
Cc1ccc2c(-c3ccnc(Nc4ccc5c(c4)OCCO5)n3)c(-c3ccc(C(F)(F)F)cc3)nn2n1 | 0.48 | -0.19 | 6.25 | -0.94 | 3.45 | 0.63 | 5.71 | -1.17 | 5.26 | -0.63
NS(=O)(=O)c1ccc(-c2cc3ccncc3cc2OCc2ccccc2)cc1 | 5.2 | 1.3 | 2.48 | -0.53 | 2.78 | 5.04 | 12.6 | 3.81 | 5.67 | 1.46
CCn1c(-c2nonc2N)nc2ccc(F)cc21 | 8.91 | 0.92 | 4.58 | 12.1 | 13.4 | 4.05 | 12.7 | 4.88 | 8.61 | 3
